“And” between values parts separate entries of the source, which are not always exact repeats. Identical values can stand only once. Inconclusive results are not listed. Where a call stands in place of a potency, no number is given. The source made the active and inactive calls. Calls come from the whole dose curve; as a rule, active = well fitted curve in the direction sought with a large enough effect in the repeat runs; inconclusive = weak or mixed curves; inactive = no such curve, though single readings can be large; an effect the other way counts as inactive or inconclusive.
experiment: qHTS RealTime-Glo MT Cell Viability Assay in HEK293 cells - 40 hour (AID 1224874); details: RealTime-Glo luminescence; max response: active compounds read low; note: nearly all actives have a fitted effect of over 50% in size
Outline: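 600 HEK293 cells per well, dispensed already mixed with RealTime-Glo MT reagents. Compound dosing came 5 h later. The same wells were read for luminescence at 0, 8, 16, 24, 32 and 40 h of exposure at 37 C.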
Potency is the fitted concentration of half-maximal effect.

| Compound | max response | Potency |
| --- | --- | --- |
| O=C(O)c1ccc2cc(C(=O)O)ccc2c1 | 7.36% (inactive) |  |
| C[C@@H](O)[C@H](N)C(=O)O | -1.76% (inactive) |  |
| Cc1ccc(C(C)C)cc2c(C)ccc1-2 | -5.67% (inactive) |  |
| CCCCCCC1CCCC(=O)O1 (centres undefined) | 3.13% (inactive) |  |
| CC(CO)Oc1ccccc1 (centres undefined) | -11% (inactive) |  |
| CCC(CC)C(C)CCOC(C)=O (centres undefined) | 20.3% (inactive) |  |
| Cc1cccc(C)c1NC(=O)c1ccc(N)cc1 | -2.12% (inactive) |  |
| Cc1c(C)c2c(c(C)c1OC(=O)c1cccnc1)CC[C@@](C)(CCC[C@H](C)CCC[C@H](C)CCCC(C)C)O2 | -1.07% (inactive) |  |
| O=c1c(O)c(-c2ccc(O)cc2O)oc2cc(O)cc(O)c12 | 7.77% (inactive) |  |
| CC(C)(C)NSc1nc2ccccc2s1 | 8.62% (inactive) |  |
| Nc1ccc(C(=O)O)c(O)c1 | -4.05% (inactive) |  |
| CN1CCN2c3ccccc3Cc3ccccc3C2C1 (centres undefined) | -5.98% (inactive) |  |
| Oc1ccccc1O |  | 35.1 µM (active) and 24.5 µM (active) |
| CCC(=O)OC(=O)CC | 0.495% (inactive) |  |
| CC(=O)Oc1cc2c(s1)CCN(C(C(=O)C1CC1)c1ccccc1F)C2 (centres undefined) | -4.77% (inactive) |  |
| O=C(/C=C/c1ccccc1)OC/C=C/c1ccccc1 | -1.97% (inactive) |  |
| OC/C=C/CO | 0.626% (inactive) |  |
| CC(=O)CC(=O)Nc1ccc(S(=O)(=O)O)cc1 | 0.915% (inactive) |  |
| O[C@@H]([C@H](O)[C@H](O)CBr)[C@H](O)CBr | 2.46% (inactive) |  |

experiment: A CellTox Green Cytotoxicity Assay to monitor cytotoxicity in HEK293 cells - 24 hour (AID 1224875); details: CellTox Green fluorescence; series mostly up to 76.8 µM; note: nearly all actives have a fitted effect of over 45% in size
Outline: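 Dead-cell fluorescence measured kinetically: asymmetric cyanine dye, HEK293, 600 cells/well, 5 h settle, 23 nL cpd/DMSO, 37 C, reads 0–40 h every 8 h.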

| Compound | Potency | activity change |
| --- | --- | --- |
| C#C[C@]1(O)CC[C@H]2[C@@H]3[C@H](C)CC4=C(CCC(=O)C4)[C@H]3CC[C@@]21C | inactive |  |
| COC(C)=O | inactive |  |
| CC1(C)CCC[C@]2(C)[C@H]3CC(=O)O[C@]3(C)CC[C@@H]12 | 49 µM (active) |  |
| CC(C)(C)C1CCC(=O)CC1 | inactive |  |
| Cc1ccc(C(=O)O)cc1 | inactive |  |
| CCCC(=O)OC(C)(C)Cc1ccccc1 | inactive |  |
| CCCCOC(=O)CC | inactive |  |
| COc1cc2nc(N3CCN(C(=O)c4ccco4)CC3)nc(N)c2cc1OC |  | 21% [at 15.8 µM, active compounds read high] (inactive) |
| C=Cc1cccc(C)c1 | inactive |  |
| O=C(O)c1ccc2cc(C(=O)O)ccc2c1 | inactive |  |
| CC(CO)Oc1ccccc1 (centres undefined) | inactive |  |
| Cc1cccc(C)c1NC(=O)c1ccc(N)cc1 | inactive |  |
| O=c1c(O)c(-c2ccc(O)cc2O)oc2cc(O)cc(O)c12 | inactive |  |
| Oc1ccccc1O | inactive |  |
| CC(=O)Oc1cc2c(s1)CCN(C(C(=O)C1CC1)c1ccccc1F)C2 (centres undefined) | inactive |  |

experiment: A CellTox Green Cytotoxicity Assay to monitor cytotoxicity in HepG2 cells - 16 hour (AID 1224876); details: CellTox Green fluorescence; series mostly up to 76.8 µM; note: nearly all actives have a fitted effect of over 45% in size
Outline: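 First, HepG2 cells (600/well) mixed with reagent were plated; second, after 5 h at 37 C they received compounds via pintool; third, fluorescence was measured at 0 h through 40 h at 8 h intervals.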

| Compound | Potency | cytotoxicity increase |
| --- | --- | --- |
| CN(C)Cc1ccccc1O | inactive |  |
| CC(CCc1ccccc1)NCC(O)c1ccc(O)c(C(N)=O)c1 (centres undefined) | inactive |  |
| C#C[C@]1(O)CC[C@H]2[C@@H]3[C@H](C)CC4=C(CCC(=O)C4)[C@H]3CC[C@@]21C | inactive |  |
| COC(C)=O | inactive |  |
| CC1(C)CCC[C@]2(C)[C@H]3CC(=O)O[C@]3(C)CC[C@@H]12 | inactive |  |
| CC(C)(C)C1CCC(=O)CC1 | inactive |  |
| CC(C)CCOC(=O)/C=C/c1ccccc1 | inactive |  |
| Nc1ccc(Oc2ccc(Cl)cc2)cc1 | inactive |  |
| CC[C@H](C)COC(=O)/C=C/c1ccc(N=Cc2ccc(OC)cc2)cc1 | inactive |  |
| C=CCCC(=O)/C=C/C1C(C)=CCCC1(C)C (centres undefined) | inactive |  |
| CCCC(=O)OCCc1ccccc1 | 43.6 µM (active) |  |
| O=C(O)c1cc(O)c2ccccc2c1O | 43.6 µM (active) |  |
| CC(C)(C)CC(C)(C)c1ccc(Nc2ccc(C(C)(C)CC(C)(C)C)cc2)cc1 |  | -0.431% [at 6.97 µM] (inactive) |
| CC(C(=O)O)c1ccc2c(c1)[nH]c1ccc(Cl)cc12 (centres undefined) | inactive |  |
| COc1cc2nc(N3CCN(C(=O)c4ccco4)CC3)nc(N)c2cc1OC |  | 29.2% [at 15.8 µM] (inactive) |
| OCC(F)(F)F | inactive |  |
| C=Cc1cccc(C)c1 | inactive |  |
| O=C(O)c1ccc2cc(C(=O)O)ccc2c1 | inactive |  |

| Compound | Potency | cytotoxicity increase |
| --- | --- | --- |
| C[C@@H](O)[C@H](N)C(=O)O |  | 6.33% [at 15.8 µM] (inactive) |
| Cc1ccc(C(C)C)cc2c(C)ccc1-2 | inactive |  |
| CCCCCCC1CCCC(=O)O1 (centres undefined) | inactive |  |
| CC(CO)Oc1ccccc1 (centres undefined) | inactive |  |
| CCC(CC)C(C)CCOC(C)=O (centres undefined) | inactive |  |
| Cc1cccc(C)c1NC(=O)c1ccc(N)cc1 | inactive |  |
| Cc1c(C)c2c(c(C)c1OC(=O)c1cccnc1)CC[C@@](C)(CCC[C@H](C)CCC[C@H](C)CCCC(C)C)O2 | inactive |  |
| CC(C)(C)NSc1nc2ccccc2s1 | inactive |  |
| Nc1ccc(C(=O)O)c(O)c1 | inactive |  |
| CN1CCN2c3ccccc3Cc3ccccc3C2C1 (centres undefined) | inactive |  |
| Oc1ccccc1O | inactive |  |
| CCC(=O)OC(=O)CC | inactive |  |
| CC(=O)Oc1cc2c(s1)CCN(C(C(=O)C1CC1)c1ccccc1F)C2 (centres undefined) | inactive |  |
| O=C(/C=C/c1ccccc1)OC/C=C/c1ccccc1 | inactive |  |
| OC/C=C/CO | inactive |  |
| CC(=O)CC(=O)Nc1ccc(S(=O)(=O)O)cc1 | inactive |  |
| O[C@@H]([C@H](O)[C@H](O)CBr)[C@H](O)CBr | inactive |  |

— PubChem BioAssay (Tox21)
